# Experimental data taken from the supplement of paper PMC8728848.
# Shown is part of a subset that was picked to be rich in the strongest signals.
# What was measured:
# Experiment in all cases: glycan array binding signal (z-score within array); higher = stronger binding
# Details in all cases: glycan notation: IUPAC condensed, linker removed
# GalNAc(a1-3)GalNAc = target: GalNAc(a1-3)GalNAc
# Summary of the method: (§1)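 The binding signal is a Z-score computed within each array. Data were drawn from 3228 arrays in the Consortium for Functional Glycomics database, restricted to those with a known protein sequence. Scores were averaged over arrays of the same protein sequence at different concentrations or buffers, and over linkers, and negative values can be taken as non-binding.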
# [1] = target: GalNAc(a1-3)GalNAc(b1-3)Gal(a1-4)Gal(b1-4)GlcNAc
# Summary of the method: as §1
# Glc(b1-4)Glc = target: Glc(b1-4)Glc
# Summary of the method: as §1
# [2] = target: GlcNAc(a1-4)Gal(b1-4)GlcNAc
# Summary of the method: as §1
# [3] = target: GlcNAc(a1-4)Gal(b1-4)GlcNAc(b1-3)Gal(b1-4)GlcNAc
# Summary of the method: as §1
# [4] = target: GlcNAc(b1-2)[GlcNAc(b1-4)]Man(a1-3)[GlcNAc(b1-4)][GlcNAc(b1-2)[GlcNAc(b1-6)]Man(a1-6)]Man(b1-4)GlcNAc(b1-4)[Fuc(a1-6)]GlcNAc
# Summary of the method: as §1
# [5] = target: GlcNAc(b1-2)[GlcNAc(b1-6)]Man(a1-6)[GlcNAc(b1-2)Man(a1-3)]Man(b1-4)GlcNAc(b1-4)[Fuc(a1-6)]GlcNAc
# Summary of the method: as §1
# [6] = target: GlcNAc(b1-4)Gal(b1-4)GlcNAc
# Summary of the method: as §1
# [7] = target: GlcNAc(b1-6)Gal(b1-4)GlcNAc
# Summary of the method: as §1
# Man(a1-6)Man = target: Man(a1-6)Man
# Summary of the method: as §1
# [8] = target: Neu5Ac(a2-3)Gal(b1-3)GlcNAc(b1-2)Man(a1-3)[GlcNAc(b1-4)][Neu5Ac(a2-3)Gal(b1-3)GlcNAc(b1-2)Man(a1-6)]Man(b1-4)GlcNAc(b1-4)GlcNAc
# Summary of the method: as §1
# [9] = target: Neu5Ac(a2-3)Gal(b1-3)GlcNAc6S
# Summary of the method: as §1
# [10] = target: Neu5Ac(a2-3)Gal(b1-4)GlcNAc(b1-3)Gal(b1-4)GlcNAc(b1-3)Gal(b1-4)GlcNAc(b1-2)Man(a1-3)[Neu5Ac(a2-3)Gal(b1-4)GlcNAc(b1-3)Gal(b1-4)GlcNAc(b1-3)Gal(b1-4)GlcNAc(b1-2)Man(a1-6)]GalNAc
# Summary of the method: as §1
# [11] = target: Neu5Ac(a2-3)Gal(b1-4)GlcNAc(b1-3)Gal(b1-4)GlcNAc(b1-3)[Neu5Ac(a2-3)Gal(b1-4)GlcNAc(b1-3)Gal(b1-4)GlcNAc(b1-6)]GalNAc
# Summary of the method: as §1
# [12] = target: Neu5Ac(a2-3)Gal6S(b1-4)GlcNAc
# Summary of the method: as §1
# [13] = target: Neu5Ac(a2-3)[GalNAc(b1-4)]Gal(b1-4)GlcNAc(b1-3)GalNAc
# Summary of the method: as §1
# [14] = target: Neu5Ac(a2-6)Gal(b1-4)GlcNAc(b1-6)[Gal(b1-3)]GalNAc
# Summary of the method: as §1
# [15] = target: Neu5Ac(a2-8)Neu5Ac(a2-3)Gal(b1-4)GlcNAc
# Summary of the method: as §1
# [16] = target: Neu5Ac9Ac(a2-3)Gal(b1-4)GlcNAc
# Summary of the method: as §1
binder,measurement,setting,value
PX15618B-bfa-464-25-464 (Bacteroides fragilis) (protein) DQEPPLYVNENDIFTSPTRIEATLNGLYAAIKNTGTKSLMGGKSYLVFDNRGDDVINISNNLVTLFNTYNMNVGITDAENADTWTYAYLAINKVNTFLQSLEGAREVAGENYDRYVQEAKFVRALAYYYLNNLYPTPYSVNPDAKSVPLRLTAEAGTENNNMPRSTVKQIYEHILSDLENISALDTEVNTYTGVTHATQAAANMLKMRVYMAMNEWDKAITAGELVTGYSLPEDVTLIYKAPYFSQESIFSLPMADTNIPNTQQSLAEYYYDGKIMLIDTKSGIMSKPDYSLATDKRIIAFKGEKDLLMKFTDAKTKLQWVPIFRYAETLLDLAECYANKAGGEATAKSLLKQVRGRSVDAATDPLNIDNLSGDALKEAIYNEKRLEFIGEGIRGIDIMRRGEHFIKVGENETINVGPSDEKYTWPIPQVELLLNKDINK,glycan array binding signal (z-score),GalNAc(a1-3)GalNAc,-0.504
same,glycan array binding signal (z-score),[1],-0.273
same,glycan array binding signal (z-score),Glc(b1-4)Glc,-0.138
same,glycan array binding signal (z-score),[2],-0.125
same,glycan array binding signal (z-score),[3],-0.455
same,glycan array binding signal (z-score),[4],0.399
same,glycan array binding signal (z-score),[5],0.701
same,glycan array binding signal (z-score),[6],1.25
same,glycan array binding signal (z-score),[7],-0.393
same,glycan array binding signal (z-score),Man(a1-6)Man,0.302
same,glycan array binding signal (z-score),[8],0.609
same,glycan array binding signal (z-score),[9],-0.374
same,glycan array binding signal (z-score),[10],3.29
same,glycan array binding signal (z-score),[11],0.164
same,glycan array binding signal (z-score),[12],-0.187
same,glycan array binding signal (z-score),[13],0.625
same,glycan array binding signal (z-score),[14],1.16
same,glycan array binding signal (z-score),[15],-0.48
same,glycan array binding signal (z-score),[16],0.409
